{"source": "PubChem BioAssay (NCI)", "note": "About 83,000 compounds went through this panel and 20% of them were active in at least one assay; those are over-represented in the sample as a whole.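 Negative percent growth values reflect cell death: -40 means 40% of the cells present at the start died, and -100 means all died.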 Unmarked numbers belong to inactive results. The source made the active and inactive calls."}
{"test_system": "HCT-116 colon", "experiment": "NCI-60 one-dose screen, 48 h (100 = growth as untreated, 0 = no growth, -100 = all killed)", "conditions": "10 µM unless noted", "protocol": "Growth inhibition of the HCT-116 human tumor cell line is measured as a screen for anti-cancer activity. Cells are grown in 96 well plates and exposed to the test compound for 48 hours. Compounds are tested at a single concentration, which is 10^-5 M for most compounds. The reported endpoint is percent growth (GI% or GIPRCNT), where numbers from 0 - 100% represent growth inhibition, and numbers from -100% - 0 represent cell death. For example, a value of 40 represents 60% growth inhibition. A value of 0 means no net growth occurred over the course of the experiment. A value of -40 indicates 40% of cells at the beginning of the experiment died by the end of the experiment. A value of -100 means all cells are dead at the end of the experiment.\nNCI-60 Human Tumor Cell Lines Screen was performed using the standard one-dose NCI protocol, which is described in more detail at https://dtp.cancer.gov/discovery_development/nci-60/default.htm.\nCompounds with GIPRCNT values below 10 were considered active. Activity score was based on GIPRCNT using the following formula: […]\nScore is 0 for GIPRCNT values of 100 or above, 50 for GIPRCNT values of 0, and 100 for GIPRCNT values of -100."}
{"smiles": "CN1CC(=O)N(O)C1(C)c1cccnc1", "note": "(stereo not given)", "growth": "102%"}
{"smiles": "O=C(CCCCCCC(=O)Nc1ccc(N(CCCl)CCCl)cc1)NO", "growth": "36.1%"}
{"smiles": "CC(=O)O[C@H]1C(=O)[C@@]2(C)[C@H]([C@H](OC(=O)c3ccccc3)[C@]3(O)C[C@H](OC(=O)[C@H](OC(=O)OC[C@H]4COC(C)(C)O4)[C@@H](NC(=O)c4ccccc4)c4ccccc4)C(C)=C1C3(C)C)[C@]1(OC(C)=O)CO[C@@H]1C[C@@H]2O", "growth": "4.97% (active)"}
{"smiles": "C/C(=C\\c1ccn(-c2ccc(N)cc2C(F)(F)F)n1)[C@@H]1C[C@@H]2O[C@]2(C)CCC[C@H](C)[C@H](O)[C@@H](C)C(=O)C(C)(C)[C@@H](O)CC(=O)O1", "growth": "12.1%"}
{"smiles": "CNC(=O)Oc1ccc2c(c1)OCO2", "growth": "111%"}
{"smiles": "CC(=O)O[C@H](C[C@H](C(C)C)N(C)C(=O)[C@@H](NC(=O)[C@H]1CCCCN1C)C(C)(C)C)c1nc(C(=O)N[C@@H](Cc2ccccc2)C[C@H](C)C(=O)O)cs1", "growth": "0.775% (active)"}
{"smiles": "N/C(=N\\N=C\\c1ccc(-c2ccccc2)cc1)N[N+](=O)[O-]", "growth": "28.7%"}
{"smiles": "ClCCN(CCCl)c1ccc(/C=N/Nc2ncnc3nc[nH]c23)cc1", "growth": "78.4%"}
{"smiles": "C[C@]12CC[C@H]3[C@@H](CC[C@]4(O)C[C@@H](O[C@@H]5O[C@H](CO)[C@@H](O[C@@H]6OC[C@@H](O)[C@H](O)[C@H]6O)[C@H](O)[C@H]5O)CC[C@]34C=O)[C@@]1(O)CC[C@@H]2C1=CC(=O)OC1", "growth": "5.35% (active)"}
{"smiles": "OCCCCCNC1CCCCC1", "growth": "94.7%"}
{"smiles": "CC[C@]12C=CCN3CC[C@]4(C(=C(C(=O)OC)C1)Nc1cc(OC)c(OC(C)=O)cc14)[C@@H]32", "growth": "12%"}
{"smiles": "COc1cccc(C=NC(Cc2cnc[nH]2)C(=O)O)c1O", "note": "(stereo not given)", "growth": "97.8%"}
{"smiles": "CCOC(=O)N1CC1", "growth": "98.4%"}
{"smiles": "ClC1=C(Cl)C(Cl)(C2(Cl)C(Cl)=C(Cl)C(Cl)=C2Cl)C(Cl)=C1Cl", "growth": "-73.4% (active)"}
{"smiles": "COc1cccc2c1c(C(=O)c1ccco1)cn2Cc1ccc(F)cc1", "growth": "111%"}
{"smiles": "COC(=O)C1CCC(NC(=O)c2csc([C@@H](C[C@H](C(C)C)N(C)C(=O)[C@@H](NC(=O)[C@H]3CCCCN3C)C(C)C)OC(C)=O)n2)CC1", "note": "(stereo not given in full)", "growth": "5.04% (active)"}
{"smiles": "CCN1C(=O)C(=C/C=C/c2ccccc2)C(=O)N(CC)C1=O", "growth": "16.3%"}
{"smiles": "COP(=O)(OC)C(O)c1ccc(Cl)cc1", "note": "(stereo not given)", "growth": "94.7%"}
{"smiles": "CCOP(=O)(NC[C@H]1O[C@](O)(CO)[C@@H](O)[C@@H]1O)OCC", "growth": "95.6%"}
{"smiles": "Cn1cccc1C1CC(=O)N(CCC[Se]C#N)C1=O", "note": "(stereo not given)", "growth": "2.78% (active)"}
{"smiles": "CCOC(=S)S[C@H]1C[C@@H]2[C@H](CC[C@]3(C)C(=O)CC[C@@H]23)[C@@]2(C)CCC(=O)C=C12", "growth": "104%"}
{"smiles": "CN(C)CCCOc1ccc2c(c1)c(C(=O)C(=O)NCCO)cn2Cc1ccccc1", "growth": "98.7%"}
{"smiles": "Cc1ccc(Nc2nc3c(s2)C2=CC[C@@H]4[C@H](CC[C@]5(C)C(=O)CC[C@@H]45)[C@@]2(C)CC3)cc1", "growth": "-25.4% (active)"}
{"smiles": "C=C1C[C@](OC)([C@H](O)C(=O)N[C@@H](OC)[C@@H]2C[C@@H](O)C(C)(C)[C@@H](C[C@@H](COC)OC)O2)O[C@H](C)[C@@H]1C", "growth": "-16.7% (active)"}
{"smiles": "CCC(CC)CC1(C)CC2(C)CCOC2OO1", "note": "(stereo not given)", "growth": "108%"}
{"smiles": "Cc1cc(N(CCCl)CCCl)ccc1C=Nc1cccnc1", "growth": "77.6%"}
{"smiles": "O=C(Nc1ccc([N+](=O)[O-])cc1)C(Cl)(Cl)Cl", "growth": "91.1%"}
{"smiles": "COC(=O)C1OC(Oc2ccc(N(CCCl)CCCl)cc2)C(OC(C)=O)C(OC(C)=O)C1OC(C)=O", "note": "(stereo not given)", "growth": "88.6%"}
{"smiles": "COC(=O)[C@@H](C)C[C@H](Cc1cn(C)c2ccccc12)NC(=O)c1csc([C@@H](C[C@H](C(C)C)N(C)C(=O)[C@@H](NC(=O)[C@H]2CCCCN2C)C(C)C)OC(C)=O)n1", "growth": "6.08% (active)"}
{"smiles": "CN1C(=O)C23CC4(C56CC78SSC(CO)(C(=O)N7C5Nc5ccccc56)N(C)C8=O)c5ccccc5NC4N2C(=O)C1(CO)SS3", "note": "(stereo not given)", "growth": "-78.5% (active)"}
{"smiles": "N#C[Se]Cc1cc(-c2ccccc2)n(-c2ccc(S(N)(=O)=O)cc2)n1", "growth": "-59.4% (active)"}
{"smiles": "COC[C@@H]1C[C@@]2(C)[C@@H](CC[C@@H]3[C@@H]2CC[C@@]2(C)[C@H]3CC[C@]2(C)O)CC1=O", "growth": "96%"}
{"smiles": "C1CCC2(CC1)OOCNCOO2", "growth": "92.8%"}
{"smiles": "COc1ccc(-n2c(C)nc3cc(OC)c(OC)cc3c2=O)cc1OC", "growth": "98.7%"}
{"smiles": "COc1ccc(/C=C\\c2cc(OC)c(OC)c(OC)c2)c(NS(=O)(=O)c2ccc(C)cc2)c1O", "growth": "8.54% (active)"}
{"smiles": "CCC(O)(CN)c1ccccc1", "note": "(stereo not given)", "growth": "99.8%"}
{"smiles": "CCN(CC)c1ccc2c(c1)OC(N)=C(C#N)C2c1cc(OC)c2c(c1)OCO2", "note": "(stereo not given)", "growth": "-8.55% (active)"}
{"smiles": "COc1cccc2c1c(C(=O)C(=O)Nc1cc(C)no1)cn2Cc1ccc(F)cc1", "growth": "34.4%"}
{"smiles": "COC(=O)[C@@H](C)C[C@H](Cc1ccccc1)NC(=O)c1nc([C@@H](C[C@H](C(C)C)N(C)C(=O)[C@@H](NC(=O)[C@H]2CC(=O)CCN2C)C(C)C)OC(C)=O)sc1C(C)C", "growth": "5.82% (active)"}
{"smiles": "CC(C)(C)C(=O)OCOP(=O)(OCOC(=O)C(C)(C)C)C1CCCN(O)C1=O", "note": "(stereo not given)", "growth": "1.32% (active)"}
